Compounds with a hit are over-represented: about 3.1% of the library has one in this group of screens.
GLS inh = blocks human kidney-isoform glutaminase activity; O94925; GLS enzymatic activity, qHTS titration; Potency, µM (doses to about 45.5 µM), inactives show at the top dose activity change, negative = inhibition, actives largely listed as inhibitors; 410,000 compounds, 0.21% hits; AID 624170; note: potency is the fitted concentration of half-maximal effect
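Glutamate formation by hKGA was monitored fluorometrically using coupled glutamate oxidase, HRP and Amplex Red. Substrate was added as 1 mM L-glutamine solution; incubation was 30 min at RT after an initial read.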
GCN5L2 inh = blocks human GCN5L2 histone acetyltransferase; Q92830; Potency, µM (highest dose often 58.9 µM), for inactives: top-dose activity change, negative = inhibition, actives largely listed as inhibitors; 390,000 compounds, 0.21% hits; GCN5L2 HAT assay, ThioGlo1 CoA-SH fluorescence; AID 504327; note: potency is the fitted concentration of half-maximal effect
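ThioGlo1-coupled HAT assay: 20nM GCN5L2, 70uM acetyl-CoA, 75uM H3(1-25) peptide, pH 7.5. Fluorescence read at 340/540nm at start and after 20 min at room temperature.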
PI4K2A inh = inhibitors of human PI4K2A; purified PI4K2A, ADP-Glo luminescence, 1 h; hits give low values; activity change, negative = inhibition, % at 76.9 µM; 420,000 compounds, 0.13% hits; in the data active = activity change below about -50%; inconclusive = mostly about -30% to -49%;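 note: -100% = wells without enzyme as full effect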
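In this quantitative HTS, ADP production by PI4K2A was quantified luminescently after 1 h at ambient temperature; 100 microM adenosine served as plate-quality control.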
VDR inhibitor = vitamin D3 receptor (human) inhibition; P11473; 400,000 compounds, 0.93% hits; Potency, µM, for the others: max response, negative = inhibition, usual class: inhibitors; VDR-SRC2-3 peptide fluorescence polarization, 2 h; note: potency is the fitted concentration of half-maximal effect
Target sequence (P11473 whole entry, looked up): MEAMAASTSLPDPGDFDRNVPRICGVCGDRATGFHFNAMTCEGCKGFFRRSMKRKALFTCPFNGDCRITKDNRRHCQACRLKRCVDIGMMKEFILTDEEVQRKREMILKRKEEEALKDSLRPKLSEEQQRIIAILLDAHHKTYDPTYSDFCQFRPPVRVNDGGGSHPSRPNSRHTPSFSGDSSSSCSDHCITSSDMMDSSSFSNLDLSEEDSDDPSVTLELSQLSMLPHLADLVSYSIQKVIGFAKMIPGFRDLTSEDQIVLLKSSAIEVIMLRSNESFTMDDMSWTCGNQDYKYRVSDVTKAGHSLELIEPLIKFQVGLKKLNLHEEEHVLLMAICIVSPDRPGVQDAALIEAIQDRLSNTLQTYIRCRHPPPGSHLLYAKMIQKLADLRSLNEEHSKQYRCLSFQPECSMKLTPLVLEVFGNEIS
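Reagent solutions, kept cold and dark, are dispensed first; compounds are then pinned in at 23 nl, plates briefly spun, and incubated 2 h at ambient temperature. Inhibition of VDR–SRC2-3 peptide binding is read by fluorescence polarization.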
PLK1 PBD block = PLK1 (human) polo-box domain binding inhibition. 360,000 compounds, 2.8% hits. P53350. Plk1 PBD binding of FITC phosphopeptide, fluorescence polarization. Potency, µM, for the others: max response, negative = inhibition, most hits filed as inhibitors; note: potency is the fitted concentration of half-maximal effect; series mostly up to about 57 µM; nearly all actives have a fitted effect of over 65% in size
Starred values were filed as active, the others as inactive; i = inactive; ? = inconclusive; nt = not tested or not shown; ! = a repeat was not active; [ ] = remark or other dose. Unless noted, calls come from the whole dose curve; as a rule, active = well fitted curve in the direction sought with a large enough effect; inconclusive = small, poorly fitted or top-dose-only effect, or another doubt; inactive = no such curve, though single readings can be large; an effect the other way counts as inactive or inconclusive. Unless noted, % is set by controls: 0 for no effect and ±100 for the full control effect.

SMILES	GLS inh	GCN5L2 inh	PI4K2A inh	VDR inhibitor	PLK1 PBD block
O=C1NC(=S)NC(=O)C1Nc1ccc(Cl)cc1	-19.6%	nt	13.1	?	2.99µM*
Cc1c(CC(=O)N2C[C@H]3C[C@@H](C2)c2cccc(=O)n2C3)c(=O)oc2cc(O)c(Cl)cc12	7.3%	20µM*	4.0	-13.2%	-3.3%
CCNC(C)Cc1ccc2c(c1)OCO2 (centres undefined)	-0.9%[99.4 µM]	nt	nt	nt	nt
C[C@@H]1CN([C@H](C)CO)C(=O)CCCn2nncc2CO[C@@H]1CN(C)C(=O)Nc1ccc(N2CCCCC2)cc1	4.9%	nt	-4.2	nt	-8.9%
Cc1cc(/C=C2\C(=O)NC(=O)N(c3cccc(F)c3)C2=O)c(C)n1-c1ccc(C(=O)O)c(Cl)c1	?	-22.9%	-20.6	10.3%	-20.7%
Cc1cccc(N2C(=O)NC(=O)/C(=C\c3cccn3-c3ccc(Cl)cc3)C2=O)c1	-7.9%	-1.5%	-50.2*	17.5%	0.532µM*
Cc1nn(Cc2ccccc2)c(C)c1C(=O)OCC(=O)NCc1ccco1	9.6%	-0.7%	3.0	1.2%	-0.2%
CC(=O)OCC(N)C(=O)c1ccccc1 (centres undefined)	nt	-28.0%	nt	nt	nt
CC(C)(C)n1cccc1/C=C1\C(=O)NC(=O)N(c2ccccc2)C1=O	10.8%	-5.7%	-12.6	18.4%	23.8µM*
CCCCCn1c(Sc2ccccc2)nc2c1c(=O)[nH]c(=O)n2C	21.6%	0.0%	-4.0	?	29.9µM*
Cc1cc(/C=C2\C(=O)NC(=O)N(Cc3ccccc3)C2=O)c(C)n1-c1ccc(Cl)c(C(=O)O)c1	10µM*	?	-24.0	-1.0%	5.97µM*
COc1ccc(CN2C(=O)CC(=O)NC2=O)cc1	0.2%	-5.4%	?	-22.4%	-16.7%
COc1cc(CCN)c(OC)cc1Br	-2.4%[99.4 µM]	nt	nt	nt	nt
CCCCC/C=C\C/C=C\C/C=C\C/C=C\CCCC(=O)NCCO	nt	-5.3%	nt	70.8µM*!	nt
O=C1NC(=O)C(Nc2ccc(Cl)c(Cl)c2)C(=O)N1	17.9%	nt	?	39.8µM*	-29.2%
CCCCC/C=C\C/C=C\C/C=C\C/C=C\CCCC(=O)N(Cc1ccc(O)c(Cl)c1)Cc1ccc(O)c(Cl)c1	nt	?	nt	14.1µM*	nt
CCC(C(=O)O)C1CCC(C)C(C(C)C(O)C(C)C(=O)C(CC)C2OC3(C=CC(O)[C@@]4(CC[C@](C)(C5CC[C@@](O)(CC)C(C)O5)O4)O3)C(C)CC2C)O1 (some centres undefined)	?	3.8%	nt	-9.5%	nt
CCOc1ccc(NS(=O)(=O)c2ccc(Cl)c(N=Nc3c(O)[nH]c(=S)[nH]c3=O)c2)cc1Br	4.0%	nt	-1.1	nt	?
C[C@H](CN1CCOCC1)C(C(=O)N1CCCC1)(c1ccccc1)c1ccccc1	nt	nt	i	nt	nt
CN[C@H]1C[C@@H](N)[C@H](O)[C@@H](O[C@@H]2O[C@H](CO)[C@H](O)[C@@H]3O[C@]4(O[C@@H]23)O[C@H]([C@@H](N)CO)[C@H](O)[C@@H](O)[C@H]4O)[C@@H]1O	1.1%	nt	nt	nt	nt
CC(C)C(C)/C=C/C(C)C1CCC2C3=CC=C4CC(O)CCC4(C)C3CCC21C (centres undefined)	nt	-6.7%	nt	?	nt
CCCCN1C(=O)NC(=O)/C(=C/c2cnc(SC)nc2)C1=O	-13.1%	-2.0%	-25.0	25.1µM*	8.44µM*
COc1ccc(CN2C(=O)NC(=O)/C(=C\c3cccc(OC)c3OC)C2=O)cc1	-7.9%	-2.9%	-18.5	?	29.9µM*
CC(C)CN(CC(C)C)c1ccc(C=C2C(=O)NC(=S)NC2=O)cc1[N+](=O)[O-]	-15.9%	?	-12.1	35.5µM*	2.67µM*
COc1cc(CC#N)cc(OC)c1OC	nt	nt	-0.3	nt	nt
SMILES	GLS inh	GCN5L2 inh	PI4K2A inh	VDR inhibitor	PLK1 PBD block
NC1CCCCC1N (centres undefined)	nt	20.4%	nt	-0.8%	nt
O=C1NC(=O)N(c2ccc(Cl)cc2)C(=O)/C1=C\c1ccc(Sc2nc3ccccc3[nH]2)o1	-21.1%	?	?	-23.4%	3.77µM*
CC(C)C(OC(=O)c1ccco1)C(=O)NCc1ccco1 (centres undefined)	11.4%	nt	-11.2	-27.5%	26.7µM*
CCCCn1c(O)c(C(CC)=Nc2ccc(C(=O)O)cc2)c(=O)[nH]c1=O	-0.6%	-1.2%	-10.8	-14.5%	17.7%
O=C1NC(=S)NC(=O)C1Cc1ccccc1O	-0.4%	nt	-0.7	-0.8%	-1.3%
Cc1cc(C=C2C(=O)N(C)C(=S)N(C)C2=O)c(C)n1C1CCCCC1	-1.8%	2.5%	-4.2	-2.3%	?
CN(C)C1C(=O)C(C(N)=O)=C(O)[C@@]2(O)C(=O)C3=C(O)c4c(O)ccc(Cl)c4[C@](C)(O)C3CC12 (some centres undefined)	nt	-26.3%	nt	?	nt
CC(C(=O)c1ccccc1)N(C)C (centres undefined)	nt	nt	-0.6	nt	nt
COc1ccc(CN2C(=O)NC(=O)/C(=C/c3ccc([N+](=O)[O-])o3)C2=O)cc1	nt	22.4µM*	nt	nt	nt
O=c1oc2ccccc2c(O)c1C(CC(O)c1ccc(-c2ccc(Br)cc2)cc1)c1ccccc1 (centres undefined)	nt	nt	-4.0	nt	nt
CCCCC/C=C\C/C=C\C/C=C\C/C=C\CCCC(=O)Nc1ccc(O)cc1	nt	-18.7%	nt	-1.0%	nt
CCC(CC)(CNC(=O)CCCO)c1cccc(OC)c1	nt	nt	1.0	nt	nt
CCC(C)N1C(=O)/C(=C\c2ccc(N3CCCCCC3)cc2)C(=O)NC1=S (centres undefined)	150.0%	-8.1%	-9.8	-7.7%	?
CCCN(CCC)C(=O)Cc1c(-c2ccc(Cl)cc2)nc2ccc(Cl)cn12	-13.7%	nt	-1.9	nt	nt
C[C@@H](NC(=O)[C@@H](N)Cc1ccc(O)cc1)C(=O)NCC(=O)N(C)[C@@H](Cc1ccccc1)C(=O)NCCO	nt	-1.5%	nt	13.0%	nt
CN1CCN(C(=O)COc2ccc(S(=O)(=O)Nc3ccc(F)cc3)cc2)CC1	-0.7%	2.0%	1.0	-3.4%	-4.4%
CCC(=O)OC1CCC2C3CCC4CC(=O)C=CC4(C)C3CCC12C (centres undefined)	-8.0%	nt	14.2	50.1µM*	-6.0%
C[C@]12CC[C@H]3[C@@H](CC[C@@]45O[C@H]4C(O)=C(C#N)C[C@]35C)[C@H]1CC[C@H]2O	nt	nt	1.7	nt	nt
Nn1c(COc2ccc(Cl)cc2)n[nH]c1=S	2.2%	-6.2%	-3.8	-0.8%	?
C[C@@H]1C[C@H](C)C[C@H](C)[C@@H](O)CC(=O)O[C@H]([C@H]2CCC[C@H]2C(=O)O)C/C=C/C=C(/C#N)[C@H](O)[C@@H](C)C1	nt	20.1%	nt	?	nt
Cc1cccc(N2C(=O)NC(=O)/C(=C/c3ccc([N+](=O)[O-])o3)C2=O)c1	7.08µM*	25.1µM*	-12.8	?	10.6µM*
O=S(=O)(Nc1c(O)ccc2ccccc12)c1ccc(F)cc1	0.0%	nt	-4.5	-11.6%	10.6µM*
CSc1ncc(/C=C2/C(=O)NC(=O)N(C3CCCCC3)C2=O)cn1	?	-1.7%	-11.8	20µM*	10.6µM*

Source: PubChem
